Sampled rows, rich in hits. Any-hit rate of the full collection: about 2%.
NadD block = inhibitors of Staphylococcus aureus NadD | purified NadD enzyme, colorimetric absorbance read-out | inhibition, % at 20 µM | 360,000 compounds, 0.78% hits; in the data active = inhibition above about 26%
DAGLB inh = blocks human DAGLB lipase activity | 340,000 compounds, 0.059% hits | Q8NCG7 | AID 504411 | HEK293T DAGLB membrane lysate, EnzChek fluorogenic substrate | inhibition, % at 5.17 µM; in the data active = inhibition above about 34%
Target sequence (Q8NCG7 whole entry, looked up): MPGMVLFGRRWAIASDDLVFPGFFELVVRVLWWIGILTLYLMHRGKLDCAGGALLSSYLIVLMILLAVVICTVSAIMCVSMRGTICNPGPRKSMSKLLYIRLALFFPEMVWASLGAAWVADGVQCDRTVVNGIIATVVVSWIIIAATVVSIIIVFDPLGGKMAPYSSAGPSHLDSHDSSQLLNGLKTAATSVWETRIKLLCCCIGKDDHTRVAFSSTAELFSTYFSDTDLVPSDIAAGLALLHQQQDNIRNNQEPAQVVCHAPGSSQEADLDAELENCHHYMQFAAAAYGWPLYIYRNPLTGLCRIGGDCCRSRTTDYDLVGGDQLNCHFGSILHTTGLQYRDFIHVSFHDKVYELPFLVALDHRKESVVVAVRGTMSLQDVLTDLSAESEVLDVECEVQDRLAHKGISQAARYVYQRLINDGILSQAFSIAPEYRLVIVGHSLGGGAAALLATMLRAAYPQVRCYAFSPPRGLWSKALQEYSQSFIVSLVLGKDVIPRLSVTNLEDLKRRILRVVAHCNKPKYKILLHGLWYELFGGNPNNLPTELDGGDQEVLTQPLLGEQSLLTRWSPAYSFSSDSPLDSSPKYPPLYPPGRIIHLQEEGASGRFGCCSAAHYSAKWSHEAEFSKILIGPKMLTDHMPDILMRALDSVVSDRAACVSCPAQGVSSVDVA
Neddylation inh = cullin neddylation inhibition; TR-FRET cullin neddylation, biochemical; inhibition, % at 25 µM; 360,000 compounds, 0.58% hits; P61081+Q13564; in the data active = inhibition above about 36%
sPLA2-III inh = Blocks human group III sPLA2 activity; Q9NZ20; QFRET BODIPY PC-A2 liposome hydrolysis, fluorescence; inhibition, % at 12.2 µM; 370,000 compounds, 0.56% hits;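 active = inhibition above mean plus 3 SD of compounds lying within the high and low control bounds, cut at about 19% in these data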
ARNT TACC3 PPI = disrupts binding between human ARNT and TACC3 | AlphaScreen His-ARNT PAS-B/GST-TACC3 binding, luminescence; TACC3 fragment carries E629A point mutation | inhibition, % at 9.99 µM | 390,000 compounds, 0.66% hits | AID 623870;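 active = mean inhibition of replicates at least 50% and at least half of replicates each reaching 50%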
NadD inh conf = confirmation of Staphylococcus aureus NadD inhibitors; shares compounds with NadD block; purified S. aureus NadD, colorimetric enzyme assay; inhibition, % at 20 µM; 2,000 compounds, 13% hits; in the data active = inhibition mostly above about 42%, no sharp cut-off; inactive = mostly below about 42%
Of the large screens only hits and unclear results are named; the others gave an inactive call (follow-up assays come after a bar, where shown).

CCNC(=O)C[C@H]1CC[C@H]2[C@@H](COc3ccc(NC(=O)Nc4ccc(F)cc4)cc3C(=O)N2C)O1	none (no result: NadD block, DAGLB inh, Neddylation inh, sPLA2-III inh)
O=C(Nc1ccc(Cl)c(Cl)c1)N[C@@H]1CC[C@@H](CCNC(=O)c2ccc(F)cc2)O[C@@H]1CO	none (no result: NadD block, DAGLB inh, Neddylation inh, sPLA2-III inh)
CCOC(=O)C1=C(C)N=c2sc(=Cc3cc(Cl)c(OCC(=O)O)c(OC)c3)c(=O)n2C1c1ccccc1Cl (configuration not stated)	NadD block 30 (no result: DAGLB inh, ARNT TACC3 PPI) | NadD inh conf inactive
CCCN(C)C[C@H]1OCCCC[C@H](C)Oc2ccc(NC(=O)CCC(F)(F)F)cc2C(=O)N([C@H](C)CO)C[C@H]1C	none (no result: NadD block, DAGLB inh, Neddylation inh, sPLA2-III inh)
Cc1ccc2oc(-c3cccc(NC(=S)NC(=O)/C=C/c4ccco4)c3)nc2c1	NadD block 32 (no result: ARNT TACC3 PPI) | NadD inh conf inactive
O=C(NCc1nc2ccccc2[nH]1)C1=C[C@@H](c2csc3ccccc23)C[C@@H](OCc2ccc(CO)cc2)O1	NadD block 34 | NadD inh conf inactive
O=C(CSCc1cccc(Br)c1)N=Nc1c(O)[nH]c2ccccc12	none
CC(C)c1c(C(=O)N/N=C/c2ccc3c(c2)OCO3)nnn1-c1nonc1N	none
N#CC1=C(N)n2c(s/c(=C\c3cccs3)c2=O)=C(C#N)C1c1cccs1 (configuration not stated)	NadD block 49 (no result: ARNT TACC3 PPI) | NadD inh conf inactive
C[C@@H]1CCCCO[C@H](CN(C)S(=O)(=O)c2cn(C)cn2)[C@@H](C)CN([C@H](C)CO)C(=O)c2cc(NS(=O)(=O)c3ccccc3)ccc2O1	none (no result: NadD block, DAGLB inh, Neddylation inh, sPLA2-III inh)
COCCn1c(C)cc(C2=NNC(=Nc3ccccc3F)SC2)c1C	NadD block 38 | NadD inh conf inactive
Cc1cccc(NC(=O)c2nc[nH]c2C(=O)NCCCCCCNC(=O)c2[nH]cnc2C(=O)Nc2cccc(C)c2)c1	NadD block 37 | NadD inh conf inactive
COc1ccc(NS(=O)(=O)c2cc(NC(=O)/C=C/c3cc(OC)ccc3OC)ccc2N2CCCCC2)cc1	NadD block 39 (not shown: Neddylation inh) | NadD inh conf inactive
COc1cc(/C=C2\SC(=O)N(c3ccc(O)cc3)C2=O)cc(OC)c1OC	none
Cc1cc(C)n2c(nc3ccccc32)c1C(=O)NN	none (not shown: DAGLB inh, Neddylation inh, ARNT TACC3 PPI)
CN1C(=O)c2cc(NC(=O)C3CCCC3)ccc2OC[C@H]2O[C@H](CC(=O)NCC(F)(F)F)CC[C@H]21	none (no result: NadD block, DAGLB inh, Neddylation inh, sPLA2-III inh)
Cc1cccc(S(=O)(=O)c2c(N)n(/N=C/c3ccco3)c3nc4ccccc4nc23)c1	NadD block 41 (not shown: Neddylation inh) | NadD inh conf inactive
CCOc1ccc(CCN2C(=O)C(=O)N([C@@H](Cc3ccc(O)cc3)CN3CCC[C@@H]3CN3C(=O)C(=O)NC[C@@H]3Cc3ccccc3)C[C@@H]2Cc2ccccc2)cc1	NadD block 29 | NadD inh conf inactive
CC/C(C)=N/Nc1nc(-c2cc3cccc(OC)c3oc2=O)cs1	NadD block 51.1 (no result: DAGLB inh) | NadD inh conf inactive
Cc1nc2ccc(NC(=O)c3ccc(Cl)c(NC(=O)c4cccs4)c3)cc2s1	NadD block 28 | NadD inh conf inactive
COCCNC(=O)C[C@H]1C[C@H]2c3cc(NC(=O)CC4CC4)ccc3O[C@H]2[C@@H](CO)O1	none (no result: NadD block, DAGLB inh, Neddylation inh, sPLA2-III inh)
O=C(C[C@@H]1CC[C@H](NC(=O)C2CCOCC2)[C@@H](CO)O1)NCc1ccccc1Cl	none (no result: NadD block, DAGLB inh, Neddylation inh, sPLA2-III inh)
O=C(CN1CCOCC1)N1CC[C@@H]2[C@@H](CO)Nc3ccc(-c4ccc(F)cc4)cc3[C@@H]21	none (no result: NadD block, DAGLB inh, Neddylation inh, sPLA2-III inh)
Cn1c2ccccc2c(=O)c2cc(C#CC3=CCCCC3)ccc21	NadD block 32.1 (not shown: Neddylation inh) | NadD inh conf inactive
Cc1ccc(C(=O)Nc2ccc(C)c(S(=O)(=O)Nc3ccccc3Cl)c2)s1	none
CCCNC(=O)C[C@@H]1C[C@@H]2c3cc(NS(C)(=O)=O)ccc3O[C@@H]2[C@@H](CO)O1	none (no result: NadD block, DAGLB inh, Neddylation inh, sPLA2-III inh)
COC(=O)c1ccc(N2C(c3cc(OC)cc(OC)c3)=Cc3ccc(-c4cccnc4)cc3C2CC(=O)C2CC2)cc1 (configuration not stated)	NadD block 32 (not shown: DAGLB inh, Neddylation inh, ARNT TACC3 PPI) | NadD inh conf inactive
Cc1cccc(NC(=O)c2nc[nH]c2C(=O)NCc2ccccc2)c1	none
C[C@H](CO)N1C[C@H](C)[C@H](CN(C)C(=O)C2CCCCC2)Oc2cc(-c3cccnc3)ccc2S1(=O)=O	none (no result: NadD block, DAGLB inh, Neddylation inh, sPLA2-III inh)
C#CCn1c(=NC(=O)c2sc3ccccc3c2Cl)sc2cc(S(N)(=O)=O)ccc21	NadD block 39.0 (no result: ARNT TACC3 PPI) | NadD inh conf inactive
CC(=O)Nc1ccc(NC(=S)NC(=O)c2ccc(-c3ccccc3)cc2)cc1	none (no result: DAGLB inh, ARNT TACC3 PPI)
OCCNc1c2ccccc2nc2ccccc12	none
CCc1cc2c(=O)nc3n(c2s1)Cc1ccccc1/C3=C(/O)c1ccc(F)cc1	NadD block 36 | NadD inh conf inactive
CCOC(=O)c1ccccc1NC(=O)c1ccc2c(SCC(=O)O)c3c(nc2c1)CCCC3	NadD block 30 | NadD inh conf 62
Cc1cc(C)c2nc(N3C(=O)C(O)=C(C(=O)c4ccco4)C3c3ccco3)sc2c1 (configuration not stated)	NadD block 39 | NadD inh conf inactive
O=C(c1ccc2c(=O)n(Cc3ccco3)c(=S)[nH]c2c1)N1CCN(Cc2ccccc2)CC1	NadD block 56 | NadD inh conf 36
CN(C)C(=O)C[C@H]1C=C[C@H](NC(=O)NC2CCCCC2)[C@H](CO)O1	none (no result: NadD block, DAGLB inh, Neddylation inh, sPLA2-III inh)
CCCCOC(=O)c1c(C)oc2ccc(NS(=O)(=O)c3ccc4c5c(cccc35)C(=O)N4)cc12	NadD block 32 | NadD inh conf inactive
O=C(COc1ccc(/C=N/NC(=O)c2ccc(O)cc2)cc1)Nc1cccc([N+](=O)[O-])c1	NadD block 28 | NadD inh conf inactive
COc1ccc(-c2cc(C(F)(F)F)c3c(n2)sc2c(O)cc(=O)[nH]c23)c(OC)c1	NadD block 30 | NadD inh conf inactive
OC(CNCCC1C=Nc2ccccc21)Cn1c2ccc(Cl)cc2c2cc(Cl)ccc21 (configuration not stated)	NadD block 34 | NadD inh conf inactive
Cc1ccc(S(=O)(=O)c2c(N)n(/N=C/c3ccco3)c3nc4ccccc4nc23)cc1	none (not shown: Neddylation inh)
Cc1ccc(-c2nn(-c3ccccc3)cc2/C=N/n2c(-c3ccncc3)n[nH]c2=S)cc1	NadD block 39 (no result: DAGLB inh) | NadD inh conf inactive
CCc1ccc(NC(=O)C(C)OC(=O)c2cc(=O)[nH]c3ccc(S(=O)(=O)Nc4ccc(F)cc4)cc23)cc1 (configuration not stated)	NadD block 34 | NadD inh conf inactive
CC(=NNC(=S)N1CCCCC1)c1cccc(C)n1	none
Cc1cc(C(=O)N/N=C/c2ccc(-c3ccc([N+](=O)[O-])cc3C)o2)n[nH]1	none

Screening results from PubChem BioAssay.
